Test results taken from PubChem BioAssay (NCATS).
Results filed as inconclusive are left out. Calls of active or inactive are those of the source. The call rests on the fitted dose curve; in most records, active means well fitted curve in the direction sought with a large enough effect in the main read-out, with a control signal flat (not every such curve was filed as active); inconclusive means small, poorly fitted or top-dose-only effect, or effect the other way, or a change in a side signal; inactive means no such curve, though single readings can be large or run the other way.

Test: qHTS Validation Assay to Find Inhibitors of Chronic Active B-Cell Receptor Signaling (AID 485345)
Conditions: ABC-DLBCL cells, chronic BCR signaling reporter, CBG luciferase; series mostly up to 46.1 µM
Text: NIH Molecular Libraries Probe Production Network [MLPCN]
NIH Chemical Genomics Center [NCGC]
PI Name: Dr. R. Eric Davis
Diffuse large B-cell lymphoma (DLBCL) is the most common category of non-Hodgkin lymphoma, with ~20,000 new cases per year in the United States. DLBCL should be regarded as a collection of different neoplasms. Microarray gene expression analysis has defined two principal types of DLBCL, named for their similarity to normal B cell stages or activation states: a germinal center B-cell (GCB) type, and an activated B-cell (ABC) type. In ABC-DLBCL, a constitutive high-level activity of the NF-kappaB family of transcription factors has been observed (1) and NF-kappaB target genes are more highly expressed in ABC primary tumors than in GCB tumors. Functional studies have shown a constitutive high-level activity of the IkappaB (inhibitor of kappa-B) kinase (IKK) complex. […] Further analysis of DLBCL primary tumors for NF-kappaB target gene expression imply that although CARD11 is required for constitutive IKK activity in all ABC-DLBCL lines, mutations in CARD11 may be the root cause of IKK activation only in lines or tumors with such mutations. In other words, CARD11 mutations may explain NF-kappaB activation in only 10% of ABC-DLBCL cases. […] This process has been termed 'chronic active BCR signaling' (CABS).
The goal of this screen is to find small-molecule inhibitors of the CABS pathway found in ABC-DLBCL lines using a cell-based assay that measures IkappaBalpa stability, which has already been extensively validated in the OCI-Ly3 line (PubChem AID:445; REF: 4).
A cell-sensor assay for I-kappa-B-alpha stabilization has been developed. The assay uses green (CBG68) and red (CBR) emitting beetle luciferases [Chroma-GloTM developed by Promega Corp.] where the green luciferase is fused to IkappaBalpha and the red luciferase is present in its native state. Both luciferase genes are stably present in the TMD8 human ABC DLBCL cell line, but their expression is under the control of tetracycline-inducible promoters. Following the addition of doxycycline to induce expression of the luciferases, the green luminescence in control cultures rises only slowly because the CBG fusion partner IkappaBalpha is targeted by IKK activity for rapid degradation. In contrast, green luminescence rises rapidly in the presence of proteasome inhibitors or IKK inhibitors. The rise in red luminescence of CBR is not affected by proteasome or IKK inhibitors, and serves as normalization for cell number and nonspecific effects. Compounds were screened as a concentration-titration series that ranged from 46 uM to 3 nM.
NCGC Assay Protocol Summary:
Cells were seeded in 1536-well plates at 5000 cells/4uL in IMDM medium containing 0.5% FBS, w/o phenol red, 1% penicillin/streptomycin. Then, 23 nL of compounds or DMSO were delivered to each well using a pin tool. One uL 20ng/ml doxycycline was then dispensed into white solid 1536-well plates and the plates were incubated at 37C/5% C02 in a cell incubator for 4 hrs. Then 4 uL luminescent substrate mix (in-house prepared: 150 mM Tris-Cl, pH 7.6, 3 mM MgCl2, 1% Triton X-100, 5 mM DTT, 0.2 mM CoA, 0.15 mM ATP, 5 mM D-luciferin, final concentrations) was added to each well. The plate was incubated at r.t. for 10-15 min. The plates were measured on a ViewLux plate reader for green luminescence (540/20 nm filter) and red luminescence (618/8 nm filter). The green and red luminescent signals were corrected for red and green luminescence filter overlap using previously determined filter calibration constants (determined using the procedure outlined in the Promega Technical Manual; REF 4). The %Activity was determined from the ratio of corrected green/red luminescent values. MG132 were used as control. Green luminescent and ratio %Activity was determined by normalizing to the difference in signal between basal cells (0% Activity) and cells incubated with 10 uM of the proteasome inhibitor MG-132 (100% Activity). […]

Row | SMILES | outcome
1 | CC1=C(CC(=O)O)c2cc(F)ccc2/C1=C\c1ccc(S(C)=O)cc1 (stereo unspecified) | inactive
2 | Cc1cc(N)c2ccccc2[n+]1CCCCCCCCCC[n+]1c(C)cc(N)c2ccccc21 | inactive
3 | Nc1cc(=O)[nH]c(N)n1 | inactive
4 | CC(C)C(=O)c1c(C(C)C)nn2ccccc12 | inactive
5 | CCN(CC)CCOC(=O)C1(C2CCCCC2)CCCCC1 | inactive
6 | CN(C)CCCN1c2ccccc2CCc2ccccc21 | inactive
7 | COc1ccc(Cl)cc1C(=O)NCCc1ccc(S(=O)(=O)NC(=O)NC2CCCCC2)cc1 | inactive
8 | CC(C)NC[C@H](O)c1ccc(O)c(O)c1 | inactive
9 | CC(CN1c2ccccc2Sc2ccccc21)N(C)C (stereo unspecified) | inactive
10 | CC(C)(C)[C@]1(O)CCN2C[C@H]3c4ccccc4CCc4cccc(c43)[C@@H]2C1 | inactive
11 | CCN(CC)C(C)CN1c2ccccc2Sc2ccccc21 (stereo unspecified) | inactive
12 | CN(C)CC[C@@H](c1ccc(Cl)cc1)c1ccccn1 | inactive
13 | CCN(CC)CCNC(=O)c1cc(Cl)c(N)cc1OC | inactive
14 | N=c1c[n+](N2CCOCC2)[n-]o1 | inactive
15 | NC(N)=NCCC[C@H](N)C(=O)O | inactive
16 | CC(C)(C)c1onc(OCP(=O)(O)O)c1CC(N)C(=O)O (stereo unspecified) | inactive

Row | SMILES | outcome
17 | C#CCN(C)Cc1ccccc1 | inactive
18 | CC(CN(C)C)CN1c2ccccc2CCc2ccccc21 (stereo unspecified) | inactive
19 | O=C1N=C(O)CN1/N=C/c1ccc(-c2ccc([N+](=O)[O-])cc2)o1 | inactive
20 | CC(C)(C(=O)O)c1ccc(C(O)CCCN2CCC(C(O)(c3ccccc3)c3ccccc3)CC2)cc1 (stereo unspecified) | inactive
21 | NC1CCN(c2cccc(Cl)n2)CC1 | inactive
22 | C=Cc1c(C)c2cc3[nH]c(cc4nc(cc5nc(cc1[nH]2)C(C)=C5CCC(=O)O)C(CCC(=O)O)=C4C)c(C)c3C=C | inactive
23 | C[C@](N)(Cc1ccc(O)cc1)C(=O)O | inactive
24 | CNC(=O)Oc1ccc2c(c1)[C@]1(C)CCN(C)[C@@H]1N2C | inactive
25 | CCCCCCCCCCCCCCCC(=O)NCCO | inactive
26 | CC1=C(CC(=O)O)c2cc(F)ccc2/C1=C\c1ccc(S(C)(=O)=O)cc1 | inactive
27 | CNCCCC1c2ccccc2C=Cc2ccccc21 | inactive
28 | NC(=O)c1ncn([C@@H]2O[C@H](CO)[C@@H](O)[C@H]2O)n1 | inactive
29 | CC(=O)OCC(=O)[C@@]1(O)CC[C@H]2[C@@H]3CCC4=CC(=O)CC[C@]4(C)[C@H]3C(=O)C[C@@]21C | inactive
30 | OCc1cc(C(O)CNCCCCCCOCCCCc2ccccc2)ccc1O (stereo unspecified) | inactive
31 | CN(C)CCOC(C)(c1ccccc1)c1ccccn1 (stereo unspecified) | inactive
